Screening results (PubChem BioAssay)
Sfp PPTase inh – qHTS Assay for Inhibitors of Bacillus subtilis Sfp phosphopantetheinyl transferase (PPTase); 4'-phosphopantetheinyl transferase ffp (Bacillus subtilis), Q9F4F7; Biochemical Sfp PPTase activity, qHTS; Potency, µM, inactives show largest response in the series, negative = inhibition, hits mostly inhibitors; 3.5% of 310,000 active; AID 1490, 2009;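 note: the enzyme is Sfp with the accession as filed and its product quenches rhodamine fluorescence; 0% = enzyme reaction without inhibitor and -100% = no enzyme wells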
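After 15 min at room temperature with compound, 15 nM Sfp received 5 uM rhodamine-CoA plus 12.5 uM BHQ-2-ybbR (50 mM Hepes pH 7.6, 10 mM MgCl2). Rate came from the fluorescence difference over 30 min, ex 525/em 598 nm.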
G9a block – qHTS Assay for Inhibitors of Histone Lysine Methyltransferase G9a | Histone-lysine N-methyltransferase EHMT2 (Homo sapiens), Q96KQ7 | G9a H3K9 monomethylation, AlphaScreen, 2 h | Potency, µM (doses to about 102 µM), for inactives: at the top dose activity, negative = inhibition, most hits filed as inhibitors | 8.8% of 350,000 active | AID 504332, 2011; note: % is set by controls: 0 for no effect and ±100 for the full control effect; nearly all actives have a fitted effect of over 75% in size
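G9a (20 nM) was preincubated 15 min with compound, then reacted 2 h at room temperature with 500 nM biotin-H3K9 peptide and 20 µM SAM. Monomethyl-H3K9 detected by AlphaScreen using anti-H3K9me1 antibody.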
BAZ2B inh – qHTS Assay for Inhibitors of BAZ2B; 4.4% of 360,000 active; Bromodomain adjacent to zinc finger domain protein 2B (Homo sapiens), Q9UIF8; Potency, µM (series often up to 114 µM), without a hit: at the top dose activity change, negative = inhibition, usual class: inhibitors; AlphaScreen BAZ2B-H3K14Ac peptide displacement; note: % is set by controls: 0 for no effect and ±100 for the full control effect; nearly all actives have a fitted effect of over 60% in size
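AlphaScreen luminescence quantifies BAZ2B engagement of H3K14Ac peptide; the protein and biotinylated peptide are both at 50 nM final, buffer PBS pH 7.4 with 0.01% Tween-20, all steps at room temperature.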
JMJD2A Tudor inh – qHTS Assay for Inhibitors of JMJD2A-Tudor Domain; Lysine-specific demethylase 4A (Homo sapiens), O75164; AlphaScreen JMJD2A-Tudor / H3K4me3 peptide binding; Potency, µM (titrated, usually from 114 µM), inactives show at the highest dose activity change, negative = inhibition, hits mostly inhibitors; 4.4% of 390,000 active; note: % is set by controls: 0 for no effect and ±100 for the full control effect; nearly all actives have a fitted effect of over 50% in size
L3MBTL1 inh – qHTS Assay for the Inhibitors of L3MBTL1. Lethal(3)malignant brain tumor-like protein 1 (Homo sapiens), Q9Y468. AlphaScreen L3MBTL1–H3K9me1 peptide binding. Potency, µM (highest dose often 57.1 µM), inactives show at the top dose activity, negative = inhibition, actives largely listed as inhibitors. 0.66% of 230,000 active; note: % is set by controls: 0 for no effect and ±100 for the full control effect; nearly all actives have a fitted effect of over 60% in size
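L3MBTL1 50 nM + b-AHA-H3(1-15)K9me1 75 nM, 30 min RT; compound added, 30 min RT; streptavidin donor/Ni-chelate acceptor beads 10 ug/mL each final, 30 min RT dark; AlphaScreen read.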
HP1b binding inh – HTS for Inhibitors of HP1-beta Chromodomain Interactions with Methylated Histone Tails; Chromobox protein homolog 1 (Homo sapiens), P83916; AlphaScreen HP1-beta / biotin-H3K9me3 peptide binding; Potency, µM (doses to about 114 µM), inactives show top-dose activity change, negative = inhibition, actives largely listed as inhibitors; 0.56% of 390,000 active; note: nearly all actives have a fitted effect of over 70% in size
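Compound inhibition of the preformed complex between 50 nM HP1-beta and 50 nM biotinylated H3K9me3 peptide was read by AlphaScreen. Buffer was PBS pH 7.4 with 0.01% Tween-20. Incubations ran 30 min at room temperature, with 10 ug/mL donor/acceptor beads.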
* = called active by the depositor; ? = inconclusive; · = no result shown; ! = not confirmed by another sample; [ ] = another dose, or the depositor's remark. Only some compounds are listed: those with a hit (about 12% of all), similar ones and a draw of the others. Calls come from the whole dose curve; as a rule, active = well fitted curve in the direction sought with a large enough effect; inconclusive = small, poorly fitted or top-dose-only effect, or another doubt; inactive = no such curve, though single readings can be large; an effect the other way counts as inactive or inconclusive. Potency is the fitted concentration of half-maximal effect.

SMILES	Sfp PPTase inh	G9a block	BAZ2B inh	JMJD2A Tudor inh	L3MBTL1 inh	HP1b binding inh
CC(=O)N1CCc2cc(Br)cc(S(=O)(=O)CCC(=O)N3CCN(c4ccc(F)cc4)CC3)c21	·	-32%[59 µM]	?	-26%	·	18%
O=c1[nH]cnc2sc3c(c12)CN(Cc1ccccc1)CC3	5%	25µM*	0%	-12%	·	2%
Oc1c(C=C2N=c3ccccc3=N2)sc(=S)n1-c1ccccc1	79µM*	-3%[59 µM]	10%	-15%	29%	23%
COC(=O)/C=C/c1ccccc1S(=O)(=O)N(Cc1ccccc1)Cc1ccco1	-21%	9%[12.7 µM]	50µM*	56µM*!	·	22%
CCN(CC)S(=O)(=O)c1cc(NC(=O)Cn2ncc(Cl)c(Cl)c2=O)ccc1C	4%	0%	-18%	-7%[11.4 µM]	18µM*	25%
COc1ccc(CCn2c3c(c(=O)[nH]c2=O)C(NC(=O)c2ccccc2OC)(C(F)(F)F)C(=O)N3)cc1OC (stereo unspecified)	·	-10%[59 µM]	1%	1%	·	29%
Cc1ccc(NC(=O)CSc2nnc(-c3cccnc3)s2)cc1	-4%	79µM*	20%	-6%	42%	33%
O=C1c2c(O)cccc2Cc2cccc(O)c21	-9%	2.5µM*!	?	-25%	?	7%
CCOc1ccccc1OCC(=O)Nc1ccc(N2CCOCC2)cc1N1CCOCC1	·	56µM*	-35%	?	-9%	-8%
CC(=O)N1CCCc2cc(S(=O)(=O)CCC(=O)N3CCN(c4cccc(C)c4)C(C)C3)ccc21 (stereo unspecified)	6%	50µM*	50µM*	56µM*	·	-25%
COc1cc(C)c(N)cc1C(C)C	27%	?	?	?	-8%	?
O=C(NCCN1CCOCC1)c1ccc(NS(=O)(=O)c2cccc([N+](=O)[O-])c2)cc1	·	50µM*	14%	-2%	3%	14%
COc1ccc2c(c1)-c1nc(NC(=O)c3cccs3)sc1CC2	-19%	?	-11%	-22%	5%	31%
CN1CCN(CC(=O)Nc2nc(-c3c[nH]c4ccccc34)cs2)CC1	-24%	?	?	-34%	-7%	12%
CCOCCc1nn2c(=O)cc(COC(=O)c3ccccc3OC)nc2s1	·	15%[59 µM]	-4%	9%	·	70%
O=C(CCc1ccc(O)c(O)c1)NNC(=S)Nc1ccc(Br)cc1Cl	30%	18µM*	-2%	-18%	-3%	-15%
CC[N+]1(C)CC2CCC(C)(C1)C2(C)C (stereo unspecified)	-12%	?	-2%	32µM*	·	-8%
O=C(CCS(=O)(=O)c1ccc(Br)cc1)NCc1ccc(F)cc1	15%	?	40µM*	82%	·	131%
O=C(Nc1ccccc1)Nc1ccc(Cl)c(S(=O)(=O)N2CCOCC2)c1	-4%	-6%	-4%	-14%	5%	42%
COc1ccc(C[C@H]2CN3C(=NC[C@@H]3Cc3ccccc3)N2CCNC(=O)c2ccc(C)c(Br)c2)cc1	32µM*	·	-38%	?	-19%	-4%
CCc1ccc(OCC(O)CN2CCN(c3ccc(OC)cc3)CC2)cc1 (stereo unspecified)	-16%	10µM*	71µM*	35µM*	·	-16%
COc1cccc(NC(=O)CSc2nc3c(oc4ccccc43)c(=O)n2Cc2ccco2)c1	·	-1%[59 µM]	3%	-9%	·	23%
CCCNC(=O)CCCN1C(=O)CCn2nc(-c3cccn3C)cc21	·	-4%[59 µM]	?	-27%	·	5%[57 µM]
